# Fam108B counter = Fam108B inhibition, counter-screen for RBBP9 inhibitors; recombinant Fam108B, FP-Rh probe fluorescence polarization; actives 0.33% (n = 300,000); AID 1947; inhibition, % at 9.51 µM;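 active = inhibition above the screen mean inhibition plus 3 SD, computed separately per campaign, cut at about 18% in these data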;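 also: inhibitors lower polarization as less probe binds the enzyme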
# LYPLA1 inh = counter-screen for PME1 inhibitors: inhibitors of human LYPLA1; O75608; AID 2174; recombinant LYPLA1, FP-Rh probe fluorescence polarization; inhibition, % at 5.9 µM; actives 0.16% (n = 320,000);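 active = inhibition above the mean of all tested compounds plus 3 SD, set per campaign, cut at about 14% in these data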;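 also: inhibitors block serine hydrolase probe labeling of LYPLA1 so polarization falls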
# Target sequence (O75608 whole entry, looked up): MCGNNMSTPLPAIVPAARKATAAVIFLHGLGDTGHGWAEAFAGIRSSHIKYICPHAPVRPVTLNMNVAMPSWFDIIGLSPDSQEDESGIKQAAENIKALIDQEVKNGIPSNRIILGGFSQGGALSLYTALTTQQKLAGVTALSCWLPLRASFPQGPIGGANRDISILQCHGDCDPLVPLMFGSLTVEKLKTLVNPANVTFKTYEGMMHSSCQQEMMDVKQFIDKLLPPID
# PAD4 FP inh = blocks human protein arginine deiminase 4; inhibition, % at 6.36 µM; actives 0.41% (n = 330,000); recombinant PAD4, RCA probe fluorescence polarization; Q9UM07;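 active = percent inhibition above a cutoff equal to the mean of all tested compounds plus 3 SD, cut at about 15% in these data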
# PME-1 primary = blocks human protein phosphatase methylesterase 1; inhibition, % at 5.9 µM; actives 0.53% (n = 320,000); recombinant PME-1, FP-Rh probe fluorescence polarization; Q9Y570; AID 2130;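 active = inhibition above the campaign mean of all compounds plus 3 SD, cut at about 26% in these data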;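 also: competitive labeling of PME-1 active site by serine hydrolase directed probe; inhibitors block probe labeling so polarization falls and inhibition rises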
# GSTO1 inh = GSTO1 inhibition, counter-screen for RBBP9 inhibitors; P78417; recombinant GSTO1, activity-based probe fluorescence polarization; inhibition, % at 5.96 µM; actives 1.1% (n = 300,000);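 active = inhibition above the campaign mean inhibition plus 3 SD, cut at about 35% in these data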
# Target sequence (P78417 whole entry, looked up): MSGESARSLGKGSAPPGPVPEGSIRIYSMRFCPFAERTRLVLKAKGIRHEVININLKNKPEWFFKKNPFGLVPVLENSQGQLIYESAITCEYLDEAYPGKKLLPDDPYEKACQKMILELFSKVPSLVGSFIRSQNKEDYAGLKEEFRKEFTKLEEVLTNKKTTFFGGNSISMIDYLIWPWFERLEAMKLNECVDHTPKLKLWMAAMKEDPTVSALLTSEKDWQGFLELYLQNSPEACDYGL
# LYPLA2 counter = blocks human lysophospholipase 2, a PME1 counter-screen. O95372. actives 0.38% (n = 320,000). recombinant LYPLA2, FP-Rh probe fluorescence polarization. inhibition, % at 5.9 µM;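 active = inhibition above the screen-wide mean plus 3 SD, limit set per campaign, cut at about 26% in these data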
# Target sequence (O95372 whole entry, looked up): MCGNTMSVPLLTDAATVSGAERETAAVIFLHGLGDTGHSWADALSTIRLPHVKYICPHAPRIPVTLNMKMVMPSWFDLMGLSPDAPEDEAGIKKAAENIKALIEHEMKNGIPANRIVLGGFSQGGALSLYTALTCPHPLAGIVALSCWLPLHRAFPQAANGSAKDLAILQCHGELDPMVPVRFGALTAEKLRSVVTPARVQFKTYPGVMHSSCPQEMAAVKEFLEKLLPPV
# Fam108b inh conf = confirmation of mouse Fam108b serine hydrolase inhibitors | shares compounds with Fam108B counter | recombinant Fam108b, FP-Rh probe fluorescence polarization | inhibition, % at 9.51 µM | actives 44% (n = 930);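 active = inhibition above a limit from the primary screen, the mean over all compounds plus 3 SD, cut at about 19% in these data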;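 also: inhibitors free the probe so polarization falls as inhibition rises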
# Fam108b ABPP HTS = inhibits mouse Fam108b in gel-based ABPP | AID 588649 | inhibition, % at 20 µM | recombinant Fam108b, fluorophosphonate probe | actives 44% (n = 260) | shares compounds with Fam108B counter; in the data active = inhibition above about 40%
# GSTO1 confirm = GSTO1 (human) inhibition, confirmation; shares compounds with GSTO1 inh; recombinant GSTO1, probe fluorescence polarization; inhibition, % at 5.96 µM; actives 54% (n = 2,400);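 active = inhibition above the primary screen's cutoff, its mean inhibition plus 3 SD, cut at about 35% in these data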;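 also: loss of polarization as inhibitors block binding of rhodamine sulfonate ester activity probe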
# LYPLA1 conf = counter-screen for PME1 inhibitors: confirmation of human LYPLA1 inhibitors; inhibition, % at 5.9 µM; recombinant LYPLA1, FP-Rh probe fluorescence polarization; shares compounds with LYPLA1 inh; AID 2233; actives 69% (n = 480);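 active = mean inhibition across replicates above the hit cutoff set in the primary screen, cut at about 15% in these data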;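 also: loss of FP-Rh probe labeling of LYPLA1 seen as lower polarization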
# LYPLA2 conf = counter-screen for PME1 inhibitors: confirmation of human LYPLA2 inhibitors; shares compounds with LYPLA2 counter; recombinant LYPLA2, FP-Rh probe fluorescence polarization; inhibition, % at 5.9 µM; actives 72% (n = 1,100); AID 2232;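 active = mean inhibition across replicates above the hit cutoff set in the primary screen, cut at about 26% in these data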;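 also: blocked labeling of the enzyme by serine hydrolase FP-Rh probe lowers polarization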
# PAD4 FP conf = PAD4 (human) inhibition, confirmed; shares compounds with PAD4 FP inh; recombinant PAD4, RCA probe fluorescence polarization; inhibition, % at 6.36 µM; actives 28% (n = 1,200);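 active = mean inhibition across replicates above the hit cutoff set by the earlier primary screen, cut at about 15% in these data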;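 also: inhibitors block active-site labeling by the probe so polarization falls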
# Hits are given with their value; i = inactive; nt = no result given. The list is not random: actives were taken first. Their share in the collection is about 1.8%.
SMILES,Fam108B counter,LYPLA1 inh,PAD4 FP inh,PME-1 primary,GSTO1 inh,LYPLA2 counter,Fam108b inh conf,Fam108b ABPP HTS,GSTO1 confirm,LYPLA1 conf,LYPLA2 conf,others
O=C(NC1CCCCC1)c1ccc(CS(=O)(=O)c2ccc(Cl)cc2)o1,i,i,i,i,i,i,nt,nt,nt,nt,nt,
Cc1nn(-c2ccccc2)c(Cl)c1/C=N/Nc1ccc(S(=O)(=O)Nc2ccccc2C(=O)O)cc1[N+](=O)[O-],33,i,i,51,i,28,51,nt,nt,nt,i,
CCc1cc2c(-c3ccccc3)cc(=O)oc2cc1OCC(=O)NCC1CCC(C(=O)O)CC1 (centres undefined),i,i,i,i,i,i,nt,nt,nt,nt,nt,
O=C(O)CSc1cc(NS(=O)(=O)c2ccc(Cl)cc2)c2ccccc2c1O,28,i,31,28,88,28,19,nt,nt,nt,i,PAD4 FP conf=i
Cc1onc(C(=O)NCc2cccs2)c1[N+](=O)[O-],i,i,i,i,i,i,nt,nt,nt,nt,nt,
CC(C)N(C(=O)Nc1ccc2nsnc2c1)C(C)C,55,71,78,32,98,73,33,i,77,i,31,PAD4 FP conf=i
Nc1cc(C(=O)O)c(N)c2c1C(=O)c1ccccc1C2=O,73,36,i,86,i,53,84,40,nt,31,45,
CCC1(c2ccc(F)cc2)NC(=O)N(CC(=O)NC2CCCCCC2)C1=O (centres undefined),nt,nt,i,nt,nt,nt,nt,nt,nt,nt,nt,
CCc1ccc(S(=O)(=O)/N=C2\C=C(Nc3cccc(C(=O)O)c3)C(=O)c3ccccc32)cc1,57,i,71,29,98,i,78,40,92,nt,nt,PAD4 FP conf=66
C=CCn1c(NC(=O)c2ccccc2Cl)c(C#N)c2nc3ccccc3nc21,49,39,59,i,79,50,i,nt,62,i,86,PAD4 FP conf=i
O=C(CSc1c(F)c(F)cc(F)c1F)Nc1ccc(C2SCCS2)cc1,137,105,i,145,i,132,150,i,nt,i,i,
Cn1c(=O)c(N)c2c3c(c(Br)ccc31)C(=O)c1ccccc1-2,29,17,106,37,i,29,26,nt,nt,21,nt,PAD4 FP conf=126
CCNc1ccc2noc3c2c1C(=O)c1ccccc1-3,115,108,112,111,94,118,149,95,76,108,112,PAD4 FP conf=102
CCC(C(=O)N1CCN(S(=O)(=O)c2ccc(F)cc2)CC1)c1ccccc1 (centres undefined),nt,i,i,i,nt,i,nt,nt,nt,nt,nt,
O=c1ccc2c(-c3ccccc3)c3ccc(O)cc3oc-2c1,26,46,29,i,i,41,42,i,nt,33,29,PAD4 FP conf=63
COc1ccc(C(=O)OC2CCN(C)CC2)cc1,i,i,i,i,i,i,nt,nt,nt,nt,nt,
CCN(CC)C(=O)C1c2ccccc2Oc2ccccc21,47,58,80,70,44,72,i,nt,i,i,i,PAD4 FP conf=i
COc1ccc(NC(=S)Nc2ccc3nc(C)c(C)nc3c2)cc1,i,i,i,i,i,i,nt,nt,nt,nt,nt,
O=C1CSC(=S)N1,i,i,i,i,i,i,nt,nt,nt,nt,nt,
Cc1ccsc1C=Nc1ccc(O)cc1,42,38,30,55,92,40,i,nt,37,i,i,PAD4 FP conf=i
Cn1nc(-c2ccc(Cl)cc2)nc2c(=O)n(C)c(=O)nc1-2,71,85,75,37,91,90,73,nt,92,85,89,
NC(=O)N/N=C/c1cccc(OCc2ccc(F)cc2)c1,i,i,i,i,i,i,nt,nt,nt,nt,nt,
CCOc1cccc(/C=N/NC(=S)Nc2cc(S(=O)(=O)N3CCOCC3)ccc2N2CCOCC2)c1O,18,i,i,32,i,34,i,nt,nt,nt,43,
Cc1cc(NN)nc(NS(=O)(=O)c2ccc(Cl)cc2)n1,i,i,i,i,i,i,nt,nt,nt,nt,nt,
CC12CC3CC(C)(C1)CC(C(=O)NCc1ccncc1)(C3)C2,i,i,i,i,i,i,nt,nt,nt,nt,nt,
SMILES,Fam108B counter,LYPLA1 inh,PAD4 FP inh,PME-1 primary,GSTO1 inh,LYPLA2 counter,Fam108b inh conf,Fam108b ABPP HTS,GSTO1 confirm,LYPLA1 conf,LYPLA2 conf,others
CCc1ccc(S(=O)(=O)/N=C2/C=C(Sc3ncn[nH]3)C(=O)c3ccccc32)cc1,54,i,37,37,83,40,57,nt,89,nt,47,PAD4 FP conf=22
O=[N+]([O-])c1cc(Cl)cc(C=NNC(=S)Nc2cc(S(=O)(=O)N3CCOCC3)ccc2Cl)c1O,nt,nt,nt,nt,nt,nt,nt,i,nt,nt,nt,
Cc1oc2cc(O)ccc2c(=O)c1-c1ccccc1,i,i,i,i,i,i,nt,nt,nt,nt,nt,
N#Cc1c(N2CCCC2)nc(N)c2c(N)nc(N3CCCC3)cc12,58,i,48,i,93,i,126,i,91,nt,nt,PAD4 FP conf=43
CC(C)(C)OC(=O)C[C@H]1C/C=C\C[C@@H](CC(=O)N[C@@H](CO)Cc2ccccc2)C(=O)N2CCC[C@@H]2COC1=O,nt,nt,i,nt,nt,nt,nt,nt,nt,nt,nt,
O=c1[nH]c(Nc2ccccc2)cc2ccccc12,24,i,65,i,80,i,37,i,47,nt,nt,PAD4 FP conf=18
C=CCN1c2ccccc2[C@]23C[C@@H](C(=O)OC)N(C(=O)c4cc(C)oc4C)C2=NC(C(=O)OC)=C(C(=O)OC)[C@H]13,i,i,i,i,i,i,nt,nt,nt,nt,nt,
CCn1c(CSc2nnc(-c3ccncc3)n2CCOC)nc2cc(C(=O)O)ccc21,25,31,48,32,i,39,35,i,nt,34,34,PAD4 FP conf=58
Cn1ccnc1C(O)c1ccccc1 (centres undefined),i,i,i,i,i,i,nt,nt,nt,nt,nt,
Cc1cc2nc3ccc(N(C)C)cc3nc2cc1N,32,32,29,40,47,33,19,nt,42,19,i,PAD4 FP conf=31
COc1ccc2ccccc2c1C(O)c1nccn1C (centres undefined),26,24,26,29,36,30,55,i,nt,15,i,PAD4 FP conf=39
COc1ccccc1N=Cc1c(C)[nH]n(-c2ccc(C)cc2C)c1=O,i,i,i,i,i,i,nt,nt,nt,nt,nt,

# Bioassay records: PubChem BioAssay, The Scripps Research Institute Molecular Screening Center
